Bioassay records: PubChem BioAssay, National Center for Advancing Translational Sciences (NCATS)
The list is not random: actives were taken first. Their share in the collection is about 3.8%.
Nrf2 block: Nrf2 pathway inhibition; A549 ARE-Fluc reporter, luciferase luminescence, 18-24 h; Potency, µM (highest dose often 46 µM), for inactives: at the highest dose activity change, negative = inhibition, usual class: inhibitors; 360,000 tested, 2.1% active; AID 504444; also: % is scaled to controls: 0 for no effect and ±100 for the full control effect; nearly all actives have a fitted effect of over 60% in size
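Reporter: ARE-Fluc in A549. Exposure: 18-24 h, 37 °C, 5% CO2, 5% FBS OPTI-MEM. Readouts: fluorescent cytotoxicity (CellTiter-Fluor), then luminescent Nrf2 signal after BugLite.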
ELG1 repair inh: blocks ELG1-dependent DNA repair in HEK293T cells; Potency, µM (titrated, usually from 46.1 µM), for the others: at the highest dose activity change, negative = inhibition, actives largely listed as inhibitors; HEK293T ELG1-luciferase reporter, luminescence, 16 h; DNA damage induced by 5-fluorouridine; 330,000 tested, 2.3% active; AID 504467; also: % is scaled to controls: 0 for no effect and ±100 for the full control effect; nearly all actives have a fitted effect of over 55% in size
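Overnight (16 hr) co-exposure of 2,000 cells/well to 5-fluorouridine and compound at 37 °C preceded detection. Luciferase was quantified via ONE-Glo luminescence; loss of signal denotes inhibition.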
Nrf2 ARE act: activators of Nrf2 (ARE) signaling | AREc32 ARE-luciferase reporter (MCF7-derived line), luminescence, 24 h | Potency, µM (titrated, usually from 46.1 µM), for inactives: top-dose activation, hits mostly activators | 410,000 tested, 0.31% active; also: % of control where 0% means no effect; nearly all actives have a fitted effect of over 65% in size
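Cells of the AREc32 ARE-luciferase line are plated in OPTI-MEM containing 5% FBS and left overnight at 37 deg C. Compounds are pinned in, incubation continues 24 hr, and firefly luciferase signal is then measured.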
IDH1 R132H inh: inhibitors of human mutant IDH1 R132H; IDH1-R132H enzyme, NADPH consumption, diaphorase/resazurin fluorescence; Potency, µM (top dose mostly 76.6 µM), for the others: at the top dose activity change, negative = inhibition, usual class: inhibitors; 390,000 tested, 0.093% active; also: % is scaled to controls: 0 for no effect and ±100 for the full control effect; nearly all actives have a fitted effect of over 65% in size
Target sequence (O75874 whole entry R132H, stated change not applied): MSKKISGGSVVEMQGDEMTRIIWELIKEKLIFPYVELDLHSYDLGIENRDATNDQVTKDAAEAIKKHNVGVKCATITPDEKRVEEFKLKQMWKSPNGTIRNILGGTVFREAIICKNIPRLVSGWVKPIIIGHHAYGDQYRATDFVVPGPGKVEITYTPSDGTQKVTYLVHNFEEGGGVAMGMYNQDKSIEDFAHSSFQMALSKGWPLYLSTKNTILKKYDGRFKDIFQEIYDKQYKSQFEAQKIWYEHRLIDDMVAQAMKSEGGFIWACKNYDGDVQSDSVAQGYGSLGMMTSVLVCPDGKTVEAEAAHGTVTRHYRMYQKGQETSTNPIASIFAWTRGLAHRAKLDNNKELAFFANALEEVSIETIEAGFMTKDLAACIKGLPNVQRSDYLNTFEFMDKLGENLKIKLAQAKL
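IDH1-R132H (0.5 ug/mL dispensed) in pH 7.5 Tris buffer was preincubated 30 min with compound, then given a substrate mix of 0.016 mM NADPH and 2 mM alpha-KG for 80 min at room temperature; remaining NADPH was read by diaphorase/resazurin fluorescence.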
A549 tox: kills or reduces viability of A549 cells in Nrf2 counter-screen; Potency, µM (highest dose often 46 µM), inactives show at the highest dose activity change, negative = cytotoxicity, most hits filed as inhibitors; A549 ARE-Fluc cells, CellTiter-Fluor viability, 18-24 h; 390,000 tested, 0.16% active; also: % is scaled to controls: 0 for no effect and ±100 for the full control effect
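A549 ARE-Fluc cells in 5% FBS OPTI-MEM, 5000 cells/well, rested 2 h then exposed to compounds in concentration-response for 18-24 h at 37 °C. Viability by CellTiter-Fluor fluorescence (Ex 405/Em 525) after 30 min; luciferase luminescence (BugLite, 15 min, RT) read afterwards.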
ELG1 FLuc counter: luciferase inhibition in cell-free luciferin readout for ELG1 hits. shares compounds with ELG1 repair inh. cell-free firefly luciferase luminescence counter-screen, ViewLux. 350 tested, 3% active. Potency, µM (series often up to 46.1 µM), for inactives: at the top dose activity change, negative = inhibition, usual class: inhibitors; also: % is scaled to controls: 0 for no effect and ±100 for the full control effect
ELG1-Luc inh: confirmation of human ELG1-dependent DNA repair inhibitors | Potency, µM (doses to about 46.1 µM), without a hit: top-dose activity change, negative = inhibition, usual class: inhibitors | 670 tested, 68% active | HEK293T ELG1-luciferase levels, luminescence; cells co-treated with 5-fluorouridine | shares compounds with ELG1 repair inh; also: % is scaled to controls: 0 for no effect and ±100 for the full control effect; nearly all actives have a fitted effect of over 55% in size
ELG1-Luc MMS: inhibits ELG1-dependent repair under MMS stimulation in HEK293T cells; shares compounds with ELG1 repair inh; HEK293T luciferase-tagged ELG1 level, MMS stimulated; Potency, µM (highest dose often 46.1 µM), for the others: at the top dose activity change, negative = inhibition, usual class: inhibitors; 670 tested, 53% active; also: % is scaled to controls: 0 for no effect and ±100 for the full control effect; nearly all actives have a fitted effect of over 60% in size
ELG1 5-FU: confirmation of ELG1 repair inhibitors: viability with 5FU; Potency, µM (doses to about 46.1 µM), for inactives: at the highest dose activity change, negative = viability loss, hits mostly cytotoxic; cell viability with 5-FU, ELG1-dependent repair; shares compounds with ELG1 repair inh; 670 tested, under 10 active; AID 624250;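 also: ELG1-luc HEK293T cells cotreated with 5-fluorouridine at 10 µM final; viability measured 16 h after compound addition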
ELG1 MMS viab: confirmation of ELG1 repair inhibitors: viability with MMS | 670 tested, 33% active | Cell viability with MMS, ELG1-dependent DNA repair | Potency, µM (doses to about 46.1 µM), without a hit: at the top dose activity change, negative = viability loss, actives largely listed as cytotoxic | shares compounds with ELG1 repair inh | AID 624251;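 also: ELG1-luc HEK293T cells co-treated with 10 µM MMS; viability read 16 h after compound addition; % is scaled to controls: 0 for no effect and ±100 for the full control effect; nearly all actives have a fitted effect of over 60% in size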
ELG1 unstim viab: counter-screen for ELG1 repair inhibitors: unstimulated cell viability; shares compounds with ELG1 repair inh; cell viability counter-screen, unstimulated, luminescence; Potency, µM (highest dose often 45.9 µM), without a hit: at the highest dose activity change, negative = loss of viability, hits mostly cytotoxic; 900 tested, 8% active; AID 624252;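 also: compound exposure lasted 16 hours before reading; % is scaled to controls: 0 for no effect and ±100 for the full control effect; nearly all actives have a fitted effect of over 55% in size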
FLuc enzyme: inhibits purified firefly luciferase, counter-screen for ELG1 hits | 350 tested, 10% active | Potency, µM (doses to about 57.5 µM), without a hit: at the top dose activity, negative = inhibition, most hits filed as inhibitors | shares compounds with ELG1 repair inh | purified firefly luciferase, luminescence counter-screen | AID 624253; also: % is scaled to controls: 0 for no effect and ±100 for the full control effect
An asterisk follows results filed as active; ? = inconclusive; · = no result given. Calls follow the shape of the dose curve; as a rule, active = well fitted curve in the direction sought with a large enough effect; inconclusive = small, poorly fitted or top-dose-only effect, or another doubt; inactive = no such curve, though single readings can be large; an effect the other way counts as inactive or inconclusive. Potency is read from the fitted curve at half-maximal effect.

SMILES	Nrf2 block	ELG1 repair inh	Nrf2 ARE act	IDH1 R132H inh	A549 tox	ELG1-Luc inh	ELG1-Luc MMS	ELG1 5-FU	ELG1 MMS viab	ELG1 unstim viab	others
COc1ccccc1C1NC(c2ccc3c(c2)OCO3)=CC(c2ccccc2O)N1 (stereo not drawn)	33.1%	·	·	·	-4.4%	·	·	·	·	·
O=C1/C(=C/c2ccc(O)c(O)c2)Oc2ccccc21	·	·	·	·	·	·	·	·	·	-11.9%
O=C(CNC(=O)c1cccc(F)c1)N/N=C/c1ccc([N+](=O)[O-])s1	?	2.91µM*	-0.3%	0.2%	-9.6%	?	9.96µM*	-3.2%	14.1µM*	-4.0%
CCN1CCN(c2ccc(Nc3ccnc4ccccc34)cc2)CC1	11.9%	4.61µM*	0.0%	-6.1%	6.51µM*	?	17.7µM*	-8.1%	?	-13.2%
COc1cc2cnc(-c3ccccc3)c(C(=O)c3ccc(OCc4ccccc4)cc3)c2cc1OC	-16.2%	2.59µM*	3.8%	8.4%	4.5%	9.96µM*	12.5µM*	?	11.2µM*	-0.4%
COc1cccc(-c2cc(NCc3cccs3)ncn2)c1	·	·	·	·	·	·	·	·	·	-3.0%	ELG1 FLuc counter=66.7%;FLuc enzyme=3.66µM*
Cc1nc(N/N=C/c2cccc(F)c2)cc(N2CCOCC2)n1	-17.8%	?	9.2%	-17.1%	1.3%	·	·	·	·	·
COc1ccc(OC)c(NC(=O)c2cc3c(=O)n4cccc(C)c4nc3n2C)c1	15.6%	·	-0.3%	-10.9%	-0.4%	·	·	·	·	·
COc1ccc(NC(=O)c2sc3ncnc(N4CCN(c5ccccn5)CC4)c3c2C)cc1Cl	14.6µM*	2.59µM*	-0.1%	6.9%	?	5.61µM*	12.6µM*	-7.5%	?	?	ELG1 FLuc counter=4.4%;FLuc enzyme=-2.9%
Cc1cccc(C(=O)OCC(=O)c2c(N)n(CC(C)C)c(=O)n(C)c2=O)c1[N+](=O)[O-]	?	4.47µM*	0.3%	-10.4%	-14.6%	12.5µM*	7.05µM*	3.2%	6.28µM*	?
NC(=O)c1ccc(N2CCN(S(=O)(=O)c3cccs3)CC2)c([N+](=O)[O-])c1	?	2.31µM*	2.8%	2.2%	-21.0%	?	0.996µM*	-6.2%	0.791µM*	12.5µM*
COC(=O)c1sccc1NC(=O)c1ccc(C)o1	-8.3%	-10.9%	?	1.8%	-3.5%	·	·	·	·	·
